Compound activity from PubChem.
A selection: hits, their analogues and other compounds. The true share with any hit is near 0.83%.
LRH-1 inv ag = LRH-1 (NR5A2) inverse agonists, primary screen, cell-based, luminescence, HEK293T, StAR-luciferase reporter | Nuclear receptor subfamily 5 group A member 2 (Homo sapiens), O00482 | LRH-1 transfected, 24 h | inhibition, % at 3.6 µM | hit rate 0.13% among 360,000 | AID 602396, 2012;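 active = inhibition above the mean inhibition of all tested compounds plus 3 SD, cut at about 73% in these data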
Target sequence (O00482 whole entry, looked up): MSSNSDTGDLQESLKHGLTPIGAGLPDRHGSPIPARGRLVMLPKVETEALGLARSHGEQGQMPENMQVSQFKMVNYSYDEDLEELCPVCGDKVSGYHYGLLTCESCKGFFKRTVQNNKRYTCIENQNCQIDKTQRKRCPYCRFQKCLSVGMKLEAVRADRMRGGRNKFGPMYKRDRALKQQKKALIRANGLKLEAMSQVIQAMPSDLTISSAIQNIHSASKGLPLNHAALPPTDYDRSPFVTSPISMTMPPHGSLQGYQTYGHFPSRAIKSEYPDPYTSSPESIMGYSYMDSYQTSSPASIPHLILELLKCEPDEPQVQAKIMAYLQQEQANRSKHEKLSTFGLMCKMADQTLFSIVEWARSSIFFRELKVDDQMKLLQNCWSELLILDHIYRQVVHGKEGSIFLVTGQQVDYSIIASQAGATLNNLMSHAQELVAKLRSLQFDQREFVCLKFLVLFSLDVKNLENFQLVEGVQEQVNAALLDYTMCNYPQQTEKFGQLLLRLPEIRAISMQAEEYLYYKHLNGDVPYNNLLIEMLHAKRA
NCOA3 inh = SRC3 coactivator transcriptional activity inhibitors, primary screen, cell-based, luminescence. HEK293 GAL4-SRC3 luciferase reporter. inhibition, % at 3.6 µM. hit rate 0.17% among 360,000. AID 588352, 2011;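 active = inhibition above a per-campaign cutoff, the mean of all compounds plus 3 SD, cut at about 60% in these data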;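 note: higher means less SRC3-driven luciferase light from the GAL4 reporter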
NR2F2 inh = NR2F2 transcriptional activity inhibitors, primary screen, cell-based, luciferase reporter, HEK293T, luminescence | hit rate 0.7% among 370,000 | AID 686940, 2013 | HEK293T NGFI-A luciferase reporter | inhibition, % at 8.6 µM | COUP transcription factor 2 (Homo sapiens), P24468;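 active = inhibition above a per-plate cutoff, mean inhibition of test wells between control levels plus 3 SD, cut at about 38% in these data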;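 note: cells cotransfected with COUP-TFII expression vector driving the NGFI-A reporter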
SRC2 inh = inhibition of GAL4-SRC2 driven luciferase reporter, primary screen, SRC2 inhibitor project, cell-based, luminescence. AID 651957, 2012. hit rate 0.17% among 370,000. HEK293 GAL4-SRC2 luciferase reporter. Nuclear receptor coactivator 2 (Homo sapiens), Q15596. inhibition, % at 9 µM;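 active = inhibition above the mean inhibition of all tested compounds plus 3 SD, set per campaign, cut at about 52% in these data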
SRC1 inh = SRC1 coactivator transcriptional activity inhibitors, primary screen, cell-based, luminescence. Nuclear receptor coactivator 1 (Homo sapiens), Q15788. AID 588354, 2011. hit rate 0.12% among 360,000. inhibition, % at 3.6 µM. HEK293 GAL4-SRC1 luciferase reporter;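 active = inhibition above the campaign mean plus 3 SD, with each screening campaign given its own cutoff, cut at about 60% in these data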
Gal4-VP16 ctr = Gal4-VP16 luciferase reporter inhibitors, counter-screen for COUP-TFII antagonist project, cell-based, luminescence, HEK293 | shares compounds with NR2F2 inh | inhibition, % at 8.5 µM | hit rate 25% among 2,500; in the data active = inhibition above about 13%
NR2F2 inh conf = NR2F2 transcriptional activity inhibitors, confirmation, cell-based, luciferase reporter, HEK293, triplicate; inhibition, % at 8.5 µM; shares compounds with NR2F2 inh; HEK293 NGFI-A luciferase reporter, luminescence; hit rate 45% among 2,500;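 active = mean inhibition over three repeats above a set limit taken from the earlier primary screen, cut at about 38% in these data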
Of the large screens only hits and unclear results are named; the others gave an inactive call (follow-up assays come after a bar, where shown); ! = a repeat was not active.

CCN(c1ccc(NC(=O)c2ccc(N3CCCC3=O)cc2)cc1)C(C)C	NR2F2 inh 49 | Gal4-VP16 ctr inactive | NR2F2 inh conf inactive
O=C1C(=C(c2ccccc2)N2CCOCC2)Cc2ccccc21	NR2F2 inh 39 | Gal4-VP16 ctr 40 | NR2F2 inh conf inactive
Fc1ccc2[nH]c3c(NCc4ccccc4)ncnc3c2c1	NR2F2 inh 55 | Gal4-VP16 ctr inactive | NR2F2 inh conf 38
COC(=O)[C@]12C[C@H](CC(=O)NCc3ccc(C)o3)C(=O)N(Cc3ccccc3)C1=C[C@H](COCc1ccccc1)O[C@@H]2C	none (no result: LRH-1 inv ag, NCOA3 inh, SRC1 inh)
Cc1ccc(C(=O)O/N=C(\N)c2ccccn2)cc1C	NR2F2 inh 50 | Gal4-VP16 ctr inactive | NR2F2 inh conf inactive
COc1cc(CC2COC(=O)C2(O)Cc2ccc(O)c(OC)c2)ccc1O (stereo unspecified)	NR2F2 inh 53 | Gal4-VP16 ctr inactive | NR2F2 inh conf inactive
CCOC(=O)c1csc(NC(=O)C2CCCN(S(=O)(=O)c3ccc([N+](=O)[O-])cc3)C2)n1 (stereo unspecified)	NR2F2 inh 45.6 (no result: LRH-1 inv ag, NCOA3 inh, SRC1 inh) | Gal4-VP16 ctr inactive | NR2F2 inh conf inactive
O=C(C(=O)N1CCN(S(=O)(=O)c2ccc(Cl)cc2)CC1)c1cccc(C(F)(F)F)c1	none (no result: LRH-1 inv ag, NCOA3 inh, SRC1 inh)
Cc1cc(Cl)ccc1OCCCC(=O)NO	NR2F2 inh 51.8 | Gal4-VP16 ctr inactive | NR2F2 inh conf 47.2
Cc1ccc(C(=O)N2c3ccccc3N(Cc3ccccc3)C(=O)C2(C)C)cc1	NR2F2 inh 51 | Gal4-VP16 ctr inactive | NR2F2 inh conf 47
O=C(C1CC1)N1CCC(C(O)(c2ccccc2)c2ccccc2)CC1	none
CC1Cc2cc(-c3csc(NC(=O)Cc4ccccc4)n3)ccc2N1S(C)(=O)=O (stereo unspecified)	NR2F2 inh 75 | Gal4-VP16 ctr inactive | NR2F2 inh conf 49
CC(=O)c1cc(-c2ccc(S(C)(=O)=O)cc2)c(=O)n2c1CCC2	none (no result: LRH-1 inv ag, NCOA3 inh, SRC1 inh)
O=C(CCn1nnc(-c2cccs2)n1)N1CCCCC1	none (no result: LRH-1 inv ag, NCOA3 inh, SRC1 inh)
Fc1ccc(-c2cc(-c3nnc4sc(-c5ccco5)nn34)[nH]n2)cc1	none (no result: LRH-1 inv ag, NCOA3 inh, SRC1 inh)
CCN(CC)c1ccc(-c2nn3c(-c4ccc(C(C)(C)C)cc4)nnc3s2)cc1	none (no result: LRH-1 inv ag, NCOA3 inh, SRC1 inh)
CCOc1ccc(CN(C)C(=O)CNC(=O)c2ccccc2)cc1	none
CN(Cc1nccs1)C(=O)c1cc(COc2cccc3cnccc23)on1	NR2F2 inh 54 | Gal4-VP16 ctr inactive | NR2F2 inh conf 47
CCc1ccc(/C=C2\SC(=S)N(CCCC(=O)NCCCN3CCOCC3)C2=O)cc1	NR2F2 inh 83.7, SRC2 inh 89.3 | Gal4-VP16 ctr 68.5 | NR2F2 inh conf 59.1
CC1(c2nnnn2-c2ccc3c(c2)OCCO3)CSCC(=O)N1CCc1c[nH]c2ccccc12 (stereo unspecified)	none (no result: LRH-1 inv ag, NCOA3 inh, SRC1 inh)
CCCCCCCCCCCCCCCC[n+]1ccccc1	NR2F2 inh 51! | Gal4-VP16 ctr inactive | NR2F2 inh conf inactive
Nn1c(SCC(=O)Nc2ccc(S(=O)(=O)Nc3nccs3)cc2)nnc1-c1ccco1	none (no result: LRH-1 inv ag, NCOA3 inh, SRC1 inh)
COC(=O)c1cc(O)cc(OC)c1Oc1cc(C)cc(O)c1C(=O)O	NCOA3 inh 68
O=C(Sc1cccc2cccnc12)c1ccccc1Br	none
O=C1c2ccccc2S(=O)(=O)N1Cc1nc2ccccc2s1	NR2F2 inh 42 | Gal4-VP16 ctr inactive | NR2F2 inh conf inactive
CN1/C(=C\C=C2/SC(=S)NC2=O)C(C)(C)c2ccccc21	NR2F2 inh 42 | Gal4-VP16 ctr 14 | NR2F2 inh conf inactive
Cc1nc2ccc(NC(=O)c3cc(S(=O)(=O)N(C)c4ccccc4)ccc3Cl)cc2s1	NR2F2 inh 78 | Gal4-VP16 ctr inactive | NR2F2 inh conf 69
N[C@H]1CC[C@@H]2SC[C@@H](C(=O)O)N2C1=O	none (no result: LRH-1 inv ag, NCOA3 inh, SRC1 inh)
CC(=O)OC[C@]12CC[C@H]3[C@@](C)(CC[C@H]4C(C)(C)CCC[C@]34C)[C@@H]1CC(C1=CC(=O)OC1O)O2 (stereo partly specified)	LRH-1 inv ag 103, NCOA3 inh 85, NR2F2 inh 82, SRC2 inh 80, SRC1 inh 80 | Gal4-VP16 ctr 93 | NR2F2 inh conf 105
CCOc1ccc(-c2nc(CSCC(=O)N3CCN(c4cccc(OC)c4)CC3)c(C)o2)cc1	NR2F2 inh 66, SRC2 inh 59 | Gal4-VP16 ctr 17 | NR2F2 inh conf 44
Cn1cc(-c2cccc3[nH]cc(-c4ccccc4)c23)c2ccccc21	none (no result: LRH-1 inv ag, NCOA3 inh, SRC1 inh)
Cc1ccc(C(=O)CN2C(=O)c3ccccc3S2(=O)=O)cc1	NCOA3 inh 63.2, NR2F2 inh 73.9, SRC2 inh 68.5 | Gal4-VP16 ctr 76.8 | NR2F2 inh conf 91.2
NC(=O)c1ccc(N2CCN(S(=O)(=O)c3ccccc3)CC2)c([N+](=O)[O-])c1	NR2F2 inh 54 | Gal4-VP16 ctr inactive | NR2F2 inh conf 43
Cn1c(=O)oc2cc(S(=O)(=O)N3CCN(c4cccc(C(F)(F)F)c4)CC3)ccc21	none (no result: LRH-1 inv ag, NCOA3 inh, SRC1 inh)
COC(=O)[C@]12C[C@H](CC(=O)NCC34CC5CC(CC(C5)C3)C4)C(=O)N(Cc3ccccc3)C1=C[C@H](COCc1ccccc1)O[C@@H]2C	none (no result: LRH-1 inv ag, NCOA3 inh, SRC1 inh)
Cc1cc(=O)n2nc(N3CCC(C(=O)N4CCN(c5ccccc5)CC4)CC3)sc2n1	none
CCCCCCCCCC[n+]1cccc2c3ccccc3ccc21	LRH-1 inv ag 90.0, NCOA3 inh 81.5, NR2F2 inh 82.9 | Gal4-VP16 ctr 19.6 | NR2F2 inh conf 81.6
C=CCn1c(SCC(=O)c2ccc(F)cc2)nnc1-c1ccc(F)cc1	none (no result: LRH-1 inv ag, NCOA3 inh, SRC1 inh)
Cc1[nH]cnc1C(=O)N/N=C/c1ccc([N+](=O)[O-])s1	none
c1csc(CNc2ncnc3sccc23)c1	NR2F2 inh 63 | Gal4-VP16 ctr inactive | NR2F2 inh conf 46
Cc1cc(-c2nnc3n2N=C(c2ccc(-c4ccccc4)cc2)CS3)n[nH]1	none
CCc1cc(C(=O)NC2CCCc3c2cnn3-c2ccc(F)cc2F)no1 (stereo unspecified)	NR2F2 inh 53 | Gal4-VP16 ctr inactive | NR2F2 inh conf inactive
